Holding throughout (experiment): DAPPL (digital affinity profiling via proximity ligation, sequencing); 10 mM Tris-HCl pH 7.5, 50 mM NaCl, 1 mM DTT, 4% glycerol, room temperature, 30 min; GST-TFs on glutathione beads, 16-mer random dsDNA library, 0.1% formaldehyde crosslink after washing; high values mean tight binding
What all share (conditions): protein: recombinant; tags: N-terminal GST; dsDNA, one strand shown

Assay [1] addresses T1, FLI1 (Homo sapiens, UniProt Q01543 1-452).
T1 sequence: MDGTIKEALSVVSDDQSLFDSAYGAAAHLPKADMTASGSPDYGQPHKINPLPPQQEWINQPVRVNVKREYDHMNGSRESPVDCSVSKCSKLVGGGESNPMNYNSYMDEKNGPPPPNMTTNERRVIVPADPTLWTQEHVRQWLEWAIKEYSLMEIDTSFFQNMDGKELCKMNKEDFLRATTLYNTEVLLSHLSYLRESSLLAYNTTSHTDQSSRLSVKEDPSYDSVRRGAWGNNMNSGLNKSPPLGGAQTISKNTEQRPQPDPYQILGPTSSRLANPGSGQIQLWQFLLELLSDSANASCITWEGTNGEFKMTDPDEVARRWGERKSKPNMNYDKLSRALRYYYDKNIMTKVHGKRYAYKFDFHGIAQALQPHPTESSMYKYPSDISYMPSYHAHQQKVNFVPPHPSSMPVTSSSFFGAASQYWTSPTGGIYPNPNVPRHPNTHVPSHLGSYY
In outline:
(§1)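 A tag-only sample was pooled with DNA-barcoded human transcription factors that had been expressed in yeast as GST fusions and captured on glutathione beads. The pools were incubated for 30 min at room temperature with 200 nmole of a random double-stranded 16-mer DNA library in Tris/NaCl/DTT/glycerol buffer, then washed, crosslinked with 0.1% formaldehyde, proximity-ligated (BsaI/T4 ligase, 1 h, 37 °C), PCR-amplified and sequenced on an Illumina NextSeq500. Binding signal is each hexamer's read frequency for a factor divided by its frequency for the tag-only sample.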

The target in assay [2] is T2, ELK1 (Homo sapiens, UniProt P19419 1-428).
T2 sequence: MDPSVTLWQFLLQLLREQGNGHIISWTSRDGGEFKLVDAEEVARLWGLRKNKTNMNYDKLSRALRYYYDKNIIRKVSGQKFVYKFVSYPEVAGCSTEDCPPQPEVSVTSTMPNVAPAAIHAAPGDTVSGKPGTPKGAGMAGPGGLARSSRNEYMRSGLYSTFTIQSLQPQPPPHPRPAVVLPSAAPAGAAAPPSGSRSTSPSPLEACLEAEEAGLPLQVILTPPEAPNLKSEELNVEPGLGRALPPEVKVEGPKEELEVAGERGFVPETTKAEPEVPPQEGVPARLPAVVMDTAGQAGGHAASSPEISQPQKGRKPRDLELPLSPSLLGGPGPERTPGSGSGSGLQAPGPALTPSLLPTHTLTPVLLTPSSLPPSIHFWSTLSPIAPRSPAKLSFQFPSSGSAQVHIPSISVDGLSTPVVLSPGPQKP
In outline: as §1

The target in assay [3] is T3, GABPA (Homo sapiens, UniProt Q06546 1-454).
T3 sequence: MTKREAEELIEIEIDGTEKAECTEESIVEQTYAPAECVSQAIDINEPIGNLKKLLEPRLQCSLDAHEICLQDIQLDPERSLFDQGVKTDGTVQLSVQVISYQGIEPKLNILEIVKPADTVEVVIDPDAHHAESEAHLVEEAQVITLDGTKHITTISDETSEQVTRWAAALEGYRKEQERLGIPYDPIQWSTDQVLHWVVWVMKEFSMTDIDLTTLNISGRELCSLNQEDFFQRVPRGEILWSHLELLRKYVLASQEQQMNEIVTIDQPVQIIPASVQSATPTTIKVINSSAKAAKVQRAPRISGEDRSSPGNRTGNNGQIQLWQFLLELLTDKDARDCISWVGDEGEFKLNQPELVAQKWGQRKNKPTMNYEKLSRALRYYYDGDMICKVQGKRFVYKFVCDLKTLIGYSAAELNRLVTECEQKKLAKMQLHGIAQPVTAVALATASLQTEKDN
In outline:
as §1

The target in assay [4] is ELF1 (Homo sapiens, UniProt P32519 1-619). In outline: as §1
Chain of ELF1 (P32519 whole entry): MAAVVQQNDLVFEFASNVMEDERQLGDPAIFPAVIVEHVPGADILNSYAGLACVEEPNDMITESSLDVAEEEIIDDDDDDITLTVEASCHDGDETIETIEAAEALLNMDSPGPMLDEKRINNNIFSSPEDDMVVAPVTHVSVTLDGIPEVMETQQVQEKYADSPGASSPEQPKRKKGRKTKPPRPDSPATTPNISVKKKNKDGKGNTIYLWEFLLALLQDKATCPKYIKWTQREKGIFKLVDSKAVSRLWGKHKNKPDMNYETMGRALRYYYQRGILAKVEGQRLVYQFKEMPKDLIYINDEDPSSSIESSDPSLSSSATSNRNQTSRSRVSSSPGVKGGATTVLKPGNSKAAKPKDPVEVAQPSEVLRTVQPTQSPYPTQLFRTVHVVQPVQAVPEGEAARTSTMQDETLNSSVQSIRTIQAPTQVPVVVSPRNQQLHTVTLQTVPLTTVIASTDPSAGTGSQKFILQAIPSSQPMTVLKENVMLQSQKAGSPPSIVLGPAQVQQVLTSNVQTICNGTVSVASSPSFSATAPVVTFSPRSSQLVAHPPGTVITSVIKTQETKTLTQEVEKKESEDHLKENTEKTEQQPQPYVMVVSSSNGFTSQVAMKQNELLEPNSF
For assay [5], the target named is SPI1 (Homo sapiens, UniProt P17947 1-270). Put shortly: as §1
Assay [6] concerns the target SPIB (Homo sapiens, UniProt Q01892 1-262). In outline:
as §1

Assay [7] addresses T4, FEV (Homo sapiens, UniProt Q99581 1-238).
T4 sequence: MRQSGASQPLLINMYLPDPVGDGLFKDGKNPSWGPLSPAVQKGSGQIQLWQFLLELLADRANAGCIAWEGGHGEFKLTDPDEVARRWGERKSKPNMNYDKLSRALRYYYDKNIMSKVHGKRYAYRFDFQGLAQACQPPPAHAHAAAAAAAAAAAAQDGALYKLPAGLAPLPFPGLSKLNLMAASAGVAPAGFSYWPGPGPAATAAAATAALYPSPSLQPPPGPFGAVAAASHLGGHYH
In outline:
as §1

Assay [8] has as its target ETV5 (Homo sapiens, UniProt P41161 1-510). In outline: as §1
Assay [9] has as its target ELF4 (Homo sapiens, UniProt Q99607 1-663). In outline:
as §1

Assay [10] addresses ETV1 (Homo sapiens, UniProt P50549 1-477). Put shortly:
as §1

Assay [11] concerns the target T5, ERF (Homo sapiens, UniProt P50548 1-548).
T5 sequence: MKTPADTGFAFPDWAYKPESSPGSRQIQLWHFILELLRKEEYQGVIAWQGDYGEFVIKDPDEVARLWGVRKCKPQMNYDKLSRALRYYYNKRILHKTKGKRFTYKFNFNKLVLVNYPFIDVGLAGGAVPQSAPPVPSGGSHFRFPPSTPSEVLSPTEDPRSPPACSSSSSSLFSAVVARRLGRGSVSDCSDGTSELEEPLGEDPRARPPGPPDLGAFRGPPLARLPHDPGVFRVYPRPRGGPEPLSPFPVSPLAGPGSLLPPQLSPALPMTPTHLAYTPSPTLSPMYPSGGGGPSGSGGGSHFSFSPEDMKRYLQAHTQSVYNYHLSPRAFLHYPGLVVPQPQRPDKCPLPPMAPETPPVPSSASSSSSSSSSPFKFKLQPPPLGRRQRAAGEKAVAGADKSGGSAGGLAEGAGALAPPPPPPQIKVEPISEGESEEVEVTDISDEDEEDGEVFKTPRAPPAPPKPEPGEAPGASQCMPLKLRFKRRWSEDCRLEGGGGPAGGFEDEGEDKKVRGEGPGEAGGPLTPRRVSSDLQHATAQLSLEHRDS
In outline:
as §1

Assay [12] deals with T6, ETV3L (Homo sapiens, UniProt Q6ZN32 1-361).
T6 sequence: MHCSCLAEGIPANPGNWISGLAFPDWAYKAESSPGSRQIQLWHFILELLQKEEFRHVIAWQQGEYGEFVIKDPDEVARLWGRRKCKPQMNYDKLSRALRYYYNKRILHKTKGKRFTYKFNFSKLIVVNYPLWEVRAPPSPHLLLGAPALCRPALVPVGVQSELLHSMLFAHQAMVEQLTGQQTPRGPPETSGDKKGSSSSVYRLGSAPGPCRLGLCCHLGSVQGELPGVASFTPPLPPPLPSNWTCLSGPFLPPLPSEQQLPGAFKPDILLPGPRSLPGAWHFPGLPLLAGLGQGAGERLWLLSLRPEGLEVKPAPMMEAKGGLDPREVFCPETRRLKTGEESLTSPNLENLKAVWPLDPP
In outline: as §1

The target of assay [13] is T7, ETS2 (Homo sapiens, UniProt P15036 1-469).
T7 sequence: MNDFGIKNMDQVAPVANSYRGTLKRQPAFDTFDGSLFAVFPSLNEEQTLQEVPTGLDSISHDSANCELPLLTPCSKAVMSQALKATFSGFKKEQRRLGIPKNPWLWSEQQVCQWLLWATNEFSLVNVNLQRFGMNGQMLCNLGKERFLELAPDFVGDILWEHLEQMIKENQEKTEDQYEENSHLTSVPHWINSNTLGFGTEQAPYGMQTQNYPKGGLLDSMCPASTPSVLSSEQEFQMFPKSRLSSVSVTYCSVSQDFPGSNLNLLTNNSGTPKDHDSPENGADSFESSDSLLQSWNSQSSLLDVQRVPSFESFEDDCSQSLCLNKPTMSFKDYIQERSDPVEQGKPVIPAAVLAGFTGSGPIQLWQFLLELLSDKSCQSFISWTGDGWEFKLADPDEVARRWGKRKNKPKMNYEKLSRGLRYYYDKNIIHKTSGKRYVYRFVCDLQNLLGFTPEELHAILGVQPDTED
Put shortly: as §1

For assay [14], the target named is T8, SPDEF (Homo sapiens, UniProt O95238 1-335).
T8 sequence: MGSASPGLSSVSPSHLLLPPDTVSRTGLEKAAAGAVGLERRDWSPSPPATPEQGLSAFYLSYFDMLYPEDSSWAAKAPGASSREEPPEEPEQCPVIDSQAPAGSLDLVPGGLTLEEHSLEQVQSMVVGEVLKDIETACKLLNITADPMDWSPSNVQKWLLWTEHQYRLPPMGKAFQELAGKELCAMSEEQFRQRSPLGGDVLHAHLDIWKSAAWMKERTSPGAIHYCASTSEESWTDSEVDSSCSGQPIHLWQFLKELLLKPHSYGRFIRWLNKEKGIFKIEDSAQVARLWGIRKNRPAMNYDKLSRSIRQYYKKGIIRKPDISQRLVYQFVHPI
Put shortly: as §1

The target of assay [15] is T9, ELF5 (Homo sapiens, UniProt Q9UKW6-2 1-255).
T9 sequence: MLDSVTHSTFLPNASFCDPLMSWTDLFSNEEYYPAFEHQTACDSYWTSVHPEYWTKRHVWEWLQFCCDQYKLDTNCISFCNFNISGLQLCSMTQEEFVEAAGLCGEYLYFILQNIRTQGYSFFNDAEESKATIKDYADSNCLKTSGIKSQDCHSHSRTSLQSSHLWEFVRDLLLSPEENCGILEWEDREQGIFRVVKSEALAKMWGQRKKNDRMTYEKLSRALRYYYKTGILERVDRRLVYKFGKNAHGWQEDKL
Put shortly:
as §1

Assay [16] has as its target ETV6 (Homo sapiens, UniProt P41212 1-452). In outline:
as §1

Chain of ETV1 (P50549 whole entry): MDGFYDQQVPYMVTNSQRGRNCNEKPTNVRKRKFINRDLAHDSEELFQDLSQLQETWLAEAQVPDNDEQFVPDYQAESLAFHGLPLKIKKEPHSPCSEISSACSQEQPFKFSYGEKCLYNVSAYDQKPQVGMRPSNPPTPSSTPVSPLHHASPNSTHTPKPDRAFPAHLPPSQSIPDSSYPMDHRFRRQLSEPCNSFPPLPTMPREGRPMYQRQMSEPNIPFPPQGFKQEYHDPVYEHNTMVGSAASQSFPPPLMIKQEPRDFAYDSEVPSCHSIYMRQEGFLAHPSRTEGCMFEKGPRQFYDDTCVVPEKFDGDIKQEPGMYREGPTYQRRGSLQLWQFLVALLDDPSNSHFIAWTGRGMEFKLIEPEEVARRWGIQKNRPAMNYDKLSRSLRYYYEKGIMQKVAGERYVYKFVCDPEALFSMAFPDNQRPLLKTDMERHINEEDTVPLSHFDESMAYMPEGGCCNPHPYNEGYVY
Chain of ETV6 (P41212 whole entry): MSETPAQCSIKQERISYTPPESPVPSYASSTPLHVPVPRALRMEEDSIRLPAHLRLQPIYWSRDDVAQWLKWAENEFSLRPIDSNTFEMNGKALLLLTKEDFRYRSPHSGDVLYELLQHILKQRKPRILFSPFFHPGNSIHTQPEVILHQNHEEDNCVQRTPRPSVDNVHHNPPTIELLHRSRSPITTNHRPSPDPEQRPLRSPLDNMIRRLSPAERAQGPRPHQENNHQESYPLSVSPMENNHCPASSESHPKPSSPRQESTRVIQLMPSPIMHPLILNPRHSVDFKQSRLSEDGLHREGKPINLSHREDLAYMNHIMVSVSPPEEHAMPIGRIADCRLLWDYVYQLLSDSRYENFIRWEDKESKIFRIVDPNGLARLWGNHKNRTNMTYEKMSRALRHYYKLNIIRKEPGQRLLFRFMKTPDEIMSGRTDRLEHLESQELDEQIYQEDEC
Chain of ETV5 (P41161 whole entry): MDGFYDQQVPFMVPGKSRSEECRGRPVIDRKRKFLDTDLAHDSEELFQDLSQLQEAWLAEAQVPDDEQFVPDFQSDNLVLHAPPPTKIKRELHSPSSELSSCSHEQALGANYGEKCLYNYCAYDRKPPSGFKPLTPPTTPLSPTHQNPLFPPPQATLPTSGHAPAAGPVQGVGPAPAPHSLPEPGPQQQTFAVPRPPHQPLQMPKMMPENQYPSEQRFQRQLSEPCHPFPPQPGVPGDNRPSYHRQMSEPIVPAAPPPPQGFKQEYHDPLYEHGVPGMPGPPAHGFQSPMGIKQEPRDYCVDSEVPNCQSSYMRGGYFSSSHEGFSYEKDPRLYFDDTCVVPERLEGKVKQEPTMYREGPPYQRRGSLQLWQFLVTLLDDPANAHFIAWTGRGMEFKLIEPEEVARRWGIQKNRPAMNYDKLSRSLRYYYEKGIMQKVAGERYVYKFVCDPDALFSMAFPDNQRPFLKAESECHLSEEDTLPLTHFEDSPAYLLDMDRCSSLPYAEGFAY
Chain of ELF4 (Q99607 whole entry): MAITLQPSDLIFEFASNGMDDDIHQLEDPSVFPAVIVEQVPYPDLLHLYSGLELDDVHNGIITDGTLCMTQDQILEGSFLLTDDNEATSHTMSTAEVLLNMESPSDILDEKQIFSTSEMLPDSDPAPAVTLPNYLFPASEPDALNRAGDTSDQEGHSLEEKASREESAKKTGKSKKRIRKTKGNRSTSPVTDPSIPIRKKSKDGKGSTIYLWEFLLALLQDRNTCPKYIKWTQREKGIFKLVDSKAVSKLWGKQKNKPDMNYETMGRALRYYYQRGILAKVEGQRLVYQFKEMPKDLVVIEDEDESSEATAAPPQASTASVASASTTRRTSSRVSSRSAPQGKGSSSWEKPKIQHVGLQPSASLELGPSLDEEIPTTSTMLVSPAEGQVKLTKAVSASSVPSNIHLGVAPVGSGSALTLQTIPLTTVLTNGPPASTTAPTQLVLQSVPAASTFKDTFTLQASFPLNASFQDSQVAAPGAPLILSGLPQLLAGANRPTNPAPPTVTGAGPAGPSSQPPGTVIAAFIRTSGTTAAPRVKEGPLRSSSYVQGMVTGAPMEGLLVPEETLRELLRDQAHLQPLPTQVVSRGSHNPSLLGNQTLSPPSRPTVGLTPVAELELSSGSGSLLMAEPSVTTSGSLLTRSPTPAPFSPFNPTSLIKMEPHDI
Chain of SPIB (Q01892 whole entry): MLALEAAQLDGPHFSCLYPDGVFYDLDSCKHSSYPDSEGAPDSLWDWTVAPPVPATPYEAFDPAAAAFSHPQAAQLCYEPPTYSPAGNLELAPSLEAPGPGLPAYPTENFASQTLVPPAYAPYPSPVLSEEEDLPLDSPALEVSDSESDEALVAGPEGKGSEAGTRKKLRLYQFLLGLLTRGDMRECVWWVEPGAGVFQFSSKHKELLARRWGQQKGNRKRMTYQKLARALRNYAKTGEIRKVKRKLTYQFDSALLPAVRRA

For the sequence CTATCA, the binding signal is 1.1 fold enrichment (6-mer frequency, TF over GST control) in assay [1]; 1.06 fold enrichment (6-mer frequency, TF over GST control) in [2]; 1.1 fold enrichment (6-mer frequency, TF over GST control) in assay [3]; 1.05 fold enrichment (6-mer frequency, TF over GST control) in assay [4]; 1.01 fold enrichment (6-mer frequency, TF over GST control) in [5]; 1.05 fold enrichment (6-mer frequency, TF over GST control) in assay [6]. In addition, the binding signal in assay [7] was 1.02 fold enrichment (6-mer frequency, TF over GST control); in [8], 1.03 fold enrichment (6-mer frequency, TF over GST control); in [9], 1.15 fold enrichment (6-mer frequency, TF over GST control); in assay [10] it was 1 fold enrichment (6-mer frequency, TF over GST control); in assay [11], 1.06 fold enrichment (6-mer frequency, TF over GST control); in assay [12], 1.09 fold enrichment (6-mer frequency, TF over GST control). The binding signal was 1.04 fold enrichment (6-mer frequency, TF over GST control) in assay [13]; 1.07 fold enrichment (6-mer frequency, TF over GST control) in assay [14]; 1.01 fold enrichment (6-mer frequency, TF over GST control) in assay [15]; 1.03 fold enrichment (6-mer frequency, TF over GST control) in [16].

Source of the values: article PMC7862700, “An all-to-all approach to the identification of sequence-specific readers for epigenetic DNA modifications on cytosine”.
